# According to PubChem BioAssay (NCATS):
# Values joined by “and” are separate entries in the source; they are usually repeats but may differ in a detail not shown here. Equal entries are not always repeated. Records with an inconclusive call do not appear. Where a call stands in place of a potency, no number is given. Active and inactive are the calls of the source. Unless noted, calls follow the shape of the dose curve; as a rule, active = well fitted curve in the direction sought with a large enough effect; inconclusive = small, poorly fitted or top-dose-only effect, or another doubt; inactive = no such curve, though single readings can be large; an effect the other way counts as inactive or inconclusive.
# How the values were obtained:
# [1] = Counterscreen qHTS for small molecule stabilizers of the endoplasmic reticulum resident proteome: GLuc-NoTag assay (AID 1508627); also: potency is read from the fitted curve at half-maximal effect;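 as to activity change, negative = inhibition: SH-SY5Y cells given compound then 100 nM thapsigargin to empty ER calcium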
# Procedure, shortened: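 Luminescence of Gaussia luciferase secreted into the medium (coelenterazine, 0.07x final, unlysed cells) was the read-out. Human SH-SY5Y neuroblastoma cells constitutively secreting untagged GLuc received compound for 19 h, then 100 nM thapsigargin for 4 h.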
# [2] = Confirmatory qHTS for small molecule stabilizers of the endoplasmic reticulum resident proteome: Secreted ER Calcium Modulated Protein (SERCaMP) assay (AID 1508628); also: nearly all actives have a fitted effect of over 40% in size; also: potency is read from the fitted curve at half-maximal effect
# Procedure, shortened: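 We seeded SH-SY5Y-GLuc-SERCaMP cells, added compounds (three concentrations in the primary run, eleven up to 76.6 uM in confirmation), incubated 16 h, depleted ER calcium with thapsigargin, and read luciferase 4 h later.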
# [3] = Cell Viability qHTS for small molecule stabilizers of the endoplasmic reticulum resident proteome (AID 1508629); settings: cell viability counter-screen, 100 nM thapsigargin for final 4 h;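 also: human SH-SY5Y neuroblastoma cells carrying the GLuc-SERCaMP reporter; compound exposure about 46 h in total before the viability read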
# [4] = biological target: Cytochrome P450 2D6 (Homo sapiens) (UniProt P10635); test: Cytochrome P450 family 2 subfamily D member 6 (CYP2D6) small molecule antagonists: luciferase biochemical (cell-free) qHTS assay (AID 1645840; active = well fitted curve in the direction sought with a large enough effect in the repeat runs; an effect the other way counts as inactive or inconclusive; also: nearly all actives have a fitted effect of over 55% in size; also: potency is read from the fitted curve at half-maximal effect)
# Procedure, shortened: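 P450-Glo luminescent screen: recombinant CYP2D6 enzyme–proluciferin substrate mix preincubated with compound 10 min at room temperature, then NADPH regeneration added for 1 h at room temperature. Detection reagent added for 20 min; luciferin light read as relative luminescence units.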
# [5] = biological target: Cytochrome P450 2C9 (Homo sapiens) (UniProt P11712); test: Cytochrome P450 family 2 subfamily C member 9 (CYP2C9) small molecule antagonists: luciferase biochemical (cell-free) qHTS assay (AID 1645842; active = well fitted curve in the direction sought with a large enough effect in the repeat runs; an effect the other way counts as inactive or inconclusive; also: nearly all actives have a fitted effect of over 55% in size; also: potency is read from the fitted curve at half-maximal effect)
# Procedure, shortened: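 Luminescence, after 20 min with luciferin detection reagent, reflected CYP2C9 turnover during a 1 h NADPH-driven reaction at 37C. Enzyme-substrate mix contained 0.4% bovine serum albumin and was preincubated with compound 10 min at room temperature.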
# Papain (Carica papaya) = Papain (Carica papaya) (UniProt P00784); test: Primary qHTS assay for inhibitors of the protease papain (AID 1645873);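 also: papain turnover of Z-FR-AMC read as the AMC fluorescence gain over 10 min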
# [6] = Primary qHTS for small molecule stabilizers of the endoplasmic reticulum resident proteome: Secreted ER Calcium Modulated Protein (SERCaMP) assay (AID 1508630); also: potency is read from the fitted curve at half-maximal effect
# Procedure, shortened: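 GLuc-SERCaMP-expressing SH-SY5Y cells, pretreated 16 h with compound, are challenged with thapsigargin to empty ER calcium stores; after 4 h, coelenterazine is added directly to the medium and luminescence is imaged.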
# [7] = A High-Content qHTS Against Drug Library for the Identification of Small Molecules that Inhibit DYT1 Early Onset Primary Dystonia-Associated Cell Pathology (AID 1645839; calls by dose curve)
# Procedure, shortened: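 In this high-content image screen, delE TorsinA mislocalization in inducible Flp-In 293 cells is scored as %pathology, with cell count serving as the counterscreen. Compound exposure lasts 48 h under tetracycline induction in reduced-serum medium.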
# [8] = biological target: Cytochrome P450 3A4 (Homo sapiens) (UniProt P08684); test: Cytochrome P450 family 3 subfamily A member 4 (CYP3A4) small molecule antagonists: luciferase qHTS assay (AID 1645841; active = well fitted curve in the direction sought with a large enough effect in the repeat runs; an effect the other way counts as inactive or inconclusive; also: nearly all actives have a fitted effect of over 45% in size)
# Procedure, shortened: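 Luminescent CYP3A4 activity readout: compounds plus enzyme-substrate mix 10 min at room temperature, reaction started with NADPH regenerating system for 1 h, stopped with detection reagent, read after 20 min. Ketoconazole served as control.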
# [9] = Primary qHTS for inhibitors of nuclear receptor binding SET domain protein 2 (NSD2) in an isogenic RCH-ACV NSD2 p.E1099K mutant (9B) (AID 1645876); also: nearly all actives have a fitted effect of over 70% in size; also: potency is read from the fitted curve at half-maximal effect
# [10] = Primary qHTS for inhibitors of nuclear receptor binding SET domain protein 2 (NSD2) in an RCH-ACV wild type WT cells (2C) (AID 1645877); also: nearly all actives have a fitted effect of over 70% in size; also: potency is read from the fitted curve at half-maximal effect
# [11] = biological target: Catechol O-methyltransferase (Homo sapiens) (UniProt P21964); test: Confirmatory Screen for Target Class Profiling of Small Molecule Inhibitors of Methyltransferases (AID 1745852; calls by dose curve); settings: MTase-Glo luminescence, SAH detection, recombinant enzyme; measured here: COMT max response; stronger effect = lower value
# [12] = biological target: Guanidinoacetate N-methyltransferase (Homo sapiens) (UniProt Q14353); test: as above; settings: MTase-Glo luminescence, SAH detection, recombinant enzyme; at 57.3 µM (top of the series)
# [13] = biological target: Nicotinamide N-methyltransferase (Homo sapiens) (UniProt P40261); test: as above; settings: MTase-Glo luminescence, SAH detection, recombinant enzyme; measured here: NNMT max response; stronger effect = lower value
# [14] = biological target: Rap guanine nucleotide exchange factor 3 (Homo sapiens) (UniProt O95398); test: Confirmatory qHTS for antagonist of cAMP-regulated guanine nucleotide exchange factor 3 (EPAC1) (AID 1645880); also: nearly all actives have a fitted effect of over 55% in size
# Procedure, shortened: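 Nucleotide exchange uses 100 nM EPAC1, 250 nM RAP1B-BODIPY-GDP and 50 uM GDP, with compounds in a concentration-titration series. After 5 min at room temperature, fluorescence (480 nm ex/540 nm em) is read every 5 min for 30 min. Data are normalized to control ATA and DMSO.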
# [15] = biological target: Rap guanine nucleotide exchange factor 3 (Homo sapiens) (UniProt O95398); test: Confirmatory qHTS for agonist of cAMP-regulated guanine nucleotide exchange factor 3 (EPAC1) (AID 1645881);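 also: EPAC1 catalysed release of BODIPY-GDP from Rap1B seen as fluorescence loss; nearly all actives have a fitted effect of over 75% in size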
# [16] = biological target: Rap guanine nucleotide exchange factor 4 (Homo sapiens) (UniProt Q8WZA2); test: Confirmatory qHTS for agonist of cAMP-regulated guanine nucleotide exchange factor 4 (EPAC2) (AID 1645884);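 also: nucleotide exchange releases bodipy-GDP from Rap1 and this lowers its fluorescence; nearly all actives have a fitted effect of over 65% in size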
# [17] = biological target: Rap guanine nucleotide exchange factor 4 (Homo sapiens) (UniProt Q8WZA2); test: Confirmatory qHTS for antagonist of cAMP-regulated guanine nucleotide exchange factor 4 (EPAC2) (AID 1645885); also: potency is read from the fitted curve at half-maximal effect; nearly all actives have a fitted effect of over 25% in size
# Sequence of Cytochrome P450 2C9 (Homo sapiens) (P11712 whole entry, looked up): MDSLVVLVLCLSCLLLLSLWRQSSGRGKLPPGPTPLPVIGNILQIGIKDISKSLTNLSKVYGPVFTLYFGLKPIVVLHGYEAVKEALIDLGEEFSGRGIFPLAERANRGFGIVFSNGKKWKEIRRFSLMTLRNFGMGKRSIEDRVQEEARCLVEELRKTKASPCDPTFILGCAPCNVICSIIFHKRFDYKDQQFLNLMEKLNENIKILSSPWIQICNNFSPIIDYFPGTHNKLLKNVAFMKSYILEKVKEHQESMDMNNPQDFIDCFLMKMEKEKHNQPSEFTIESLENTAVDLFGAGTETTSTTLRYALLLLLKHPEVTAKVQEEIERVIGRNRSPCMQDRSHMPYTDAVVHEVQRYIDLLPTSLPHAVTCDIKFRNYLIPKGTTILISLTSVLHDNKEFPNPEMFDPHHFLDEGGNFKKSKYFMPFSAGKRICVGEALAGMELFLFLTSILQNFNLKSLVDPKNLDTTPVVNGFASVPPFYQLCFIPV
# Sequence of Cytochrome P450 3A4 (Homo sapiens) (P08684 whole entry, looked up): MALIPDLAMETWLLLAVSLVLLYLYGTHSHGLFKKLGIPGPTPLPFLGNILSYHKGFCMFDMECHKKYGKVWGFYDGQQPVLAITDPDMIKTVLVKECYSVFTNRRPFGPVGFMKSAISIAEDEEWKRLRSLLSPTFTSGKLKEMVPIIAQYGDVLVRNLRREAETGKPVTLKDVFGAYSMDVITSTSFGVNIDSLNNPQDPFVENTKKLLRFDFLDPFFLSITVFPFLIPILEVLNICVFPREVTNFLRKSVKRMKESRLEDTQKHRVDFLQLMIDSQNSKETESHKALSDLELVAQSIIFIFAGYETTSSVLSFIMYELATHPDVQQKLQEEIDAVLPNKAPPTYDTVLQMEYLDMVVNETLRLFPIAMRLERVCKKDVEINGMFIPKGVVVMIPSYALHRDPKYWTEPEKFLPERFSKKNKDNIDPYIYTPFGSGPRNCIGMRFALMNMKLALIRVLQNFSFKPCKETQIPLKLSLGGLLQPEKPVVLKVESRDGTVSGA
# Sequence of Nicotinamide N-methyltransferase (Homo sapiens) (P40261 whole entry, looked up): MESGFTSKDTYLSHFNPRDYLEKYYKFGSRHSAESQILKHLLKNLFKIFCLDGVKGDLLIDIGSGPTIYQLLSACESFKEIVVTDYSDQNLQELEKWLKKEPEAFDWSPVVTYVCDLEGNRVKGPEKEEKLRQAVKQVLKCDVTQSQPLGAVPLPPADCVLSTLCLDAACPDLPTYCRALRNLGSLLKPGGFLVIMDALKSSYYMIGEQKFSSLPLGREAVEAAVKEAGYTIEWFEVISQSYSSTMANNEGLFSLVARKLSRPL
# Sequence of Papain (Carica papaya) (P00784 whole entry, looked up): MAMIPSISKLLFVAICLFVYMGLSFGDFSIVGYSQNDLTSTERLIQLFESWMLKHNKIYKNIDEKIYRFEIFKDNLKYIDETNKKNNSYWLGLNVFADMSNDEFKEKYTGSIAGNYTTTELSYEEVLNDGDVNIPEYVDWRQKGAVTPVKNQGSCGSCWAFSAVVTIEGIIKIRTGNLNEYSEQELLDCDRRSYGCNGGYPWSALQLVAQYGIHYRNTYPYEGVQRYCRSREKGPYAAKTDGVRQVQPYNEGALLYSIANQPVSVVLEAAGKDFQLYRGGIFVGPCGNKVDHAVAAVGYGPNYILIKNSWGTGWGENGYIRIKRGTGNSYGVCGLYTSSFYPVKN
# Sequence of Catechol O-methyltransferase (Homo sapiens) (P21964 whole entry, looked up): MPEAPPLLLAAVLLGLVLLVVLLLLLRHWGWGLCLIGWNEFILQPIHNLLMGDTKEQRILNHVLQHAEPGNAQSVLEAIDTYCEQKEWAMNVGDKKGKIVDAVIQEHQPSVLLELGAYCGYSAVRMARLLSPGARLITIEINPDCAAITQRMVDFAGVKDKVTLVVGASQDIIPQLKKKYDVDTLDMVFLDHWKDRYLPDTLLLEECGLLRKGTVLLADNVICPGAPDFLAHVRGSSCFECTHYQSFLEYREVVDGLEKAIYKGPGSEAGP
# Sequence of Cytochrome P450 2D6 (Homo sapiens) (P10635 whole entry, looked up): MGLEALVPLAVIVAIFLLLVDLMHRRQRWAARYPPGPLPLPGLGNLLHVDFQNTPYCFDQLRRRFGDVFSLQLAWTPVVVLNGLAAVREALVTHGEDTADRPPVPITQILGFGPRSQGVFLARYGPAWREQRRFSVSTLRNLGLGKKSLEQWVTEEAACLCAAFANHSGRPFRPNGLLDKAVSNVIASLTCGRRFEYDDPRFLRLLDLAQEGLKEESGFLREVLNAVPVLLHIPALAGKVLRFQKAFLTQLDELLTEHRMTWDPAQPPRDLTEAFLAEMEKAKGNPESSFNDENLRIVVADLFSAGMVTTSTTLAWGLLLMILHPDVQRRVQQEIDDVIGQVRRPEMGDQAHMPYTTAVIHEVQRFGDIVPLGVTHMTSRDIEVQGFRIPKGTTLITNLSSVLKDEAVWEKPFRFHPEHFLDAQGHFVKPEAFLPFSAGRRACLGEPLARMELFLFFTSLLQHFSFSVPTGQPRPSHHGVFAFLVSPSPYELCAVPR
# Sequence of Rap guanine nucleotide exchange factor 3 (Homo sapiens) (O95398 whole entry, looked up): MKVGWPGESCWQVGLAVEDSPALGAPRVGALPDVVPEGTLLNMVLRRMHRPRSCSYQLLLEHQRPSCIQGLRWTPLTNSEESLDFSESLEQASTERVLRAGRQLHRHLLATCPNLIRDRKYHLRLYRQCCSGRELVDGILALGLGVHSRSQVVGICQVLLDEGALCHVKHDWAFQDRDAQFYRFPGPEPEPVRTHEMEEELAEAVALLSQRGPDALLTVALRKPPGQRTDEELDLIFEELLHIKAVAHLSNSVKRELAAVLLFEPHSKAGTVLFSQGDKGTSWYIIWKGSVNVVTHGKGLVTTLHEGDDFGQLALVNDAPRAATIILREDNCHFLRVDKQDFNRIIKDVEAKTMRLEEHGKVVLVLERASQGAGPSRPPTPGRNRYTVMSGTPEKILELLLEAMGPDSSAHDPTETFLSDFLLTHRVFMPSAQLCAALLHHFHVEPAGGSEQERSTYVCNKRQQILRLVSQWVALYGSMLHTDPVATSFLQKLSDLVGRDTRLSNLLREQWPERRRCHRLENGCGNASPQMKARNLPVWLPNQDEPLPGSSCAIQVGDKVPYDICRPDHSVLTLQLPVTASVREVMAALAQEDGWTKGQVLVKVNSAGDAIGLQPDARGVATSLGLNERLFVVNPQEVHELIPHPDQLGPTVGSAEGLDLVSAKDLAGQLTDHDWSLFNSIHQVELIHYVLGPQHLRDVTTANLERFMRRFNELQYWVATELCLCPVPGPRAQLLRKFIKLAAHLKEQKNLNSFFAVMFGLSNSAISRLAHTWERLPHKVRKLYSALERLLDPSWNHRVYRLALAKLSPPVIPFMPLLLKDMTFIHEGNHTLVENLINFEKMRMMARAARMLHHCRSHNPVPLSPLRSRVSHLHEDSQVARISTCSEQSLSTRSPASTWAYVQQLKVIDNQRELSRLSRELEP
# Sequence of Rap guanine nucleotide exchange factor 4 (Homo sapiens) (Q8WZA2 whole entry, looked up): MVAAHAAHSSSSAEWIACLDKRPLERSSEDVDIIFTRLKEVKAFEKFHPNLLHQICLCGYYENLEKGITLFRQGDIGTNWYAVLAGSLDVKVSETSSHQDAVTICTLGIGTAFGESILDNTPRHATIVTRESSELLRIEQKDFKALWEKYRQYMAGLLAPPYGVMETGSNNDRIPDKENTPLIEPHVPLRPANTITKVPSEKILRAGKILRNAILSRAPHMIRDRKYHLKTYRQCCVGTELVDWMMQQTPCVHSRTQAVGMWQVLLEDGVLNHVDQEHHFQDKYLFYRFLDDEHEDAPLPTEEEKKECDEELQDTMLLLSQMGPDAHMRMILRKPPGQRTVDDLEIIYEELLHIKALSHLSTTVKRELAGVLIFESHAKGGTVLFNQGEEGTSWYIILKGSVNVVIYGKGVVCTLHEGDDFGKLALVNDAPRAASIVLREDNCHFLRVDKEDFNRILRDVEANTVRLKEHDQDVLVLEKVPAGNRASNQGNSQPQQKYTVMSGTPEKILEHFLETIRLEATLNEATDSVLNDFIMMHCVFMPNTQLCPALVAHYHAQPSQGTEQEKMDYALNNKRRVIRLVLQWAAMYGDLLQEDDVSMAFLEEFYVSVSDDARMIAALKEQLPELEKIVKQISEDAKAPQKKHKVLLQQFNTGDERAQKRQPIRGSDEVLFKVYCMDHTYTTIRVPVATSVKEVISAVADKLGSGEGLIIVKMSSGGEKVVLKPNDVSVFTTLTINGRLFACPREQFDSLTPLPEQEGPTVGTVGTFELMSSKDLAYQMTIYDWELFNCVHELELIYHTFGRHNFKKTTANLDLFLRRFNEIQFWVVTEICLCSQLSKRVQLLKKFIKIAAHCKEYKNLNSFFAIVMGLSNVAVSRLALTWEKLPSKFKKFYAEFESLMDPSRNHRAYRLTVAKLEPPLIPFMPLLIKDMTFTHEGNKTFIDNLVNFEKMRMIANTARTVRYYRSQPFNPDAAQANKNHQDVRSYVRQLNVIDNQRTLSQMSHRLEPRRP
structure (smiles),measurement,setting,value
c1cc(CN2CCCCC2)cc(OCCCNc2nc3ccccc3s2)c1,Potency,[1],inactive
same,Potency,[2],12.6 µM (active)
same,max response,[3],-7.44% (inactive)
same,Potency,[4],1.74 µM (active)
same,Potency,[5],inactive
same,Potency,Papain (Carica papaya),inactive
CC(=O)Nc1nnc(S(N)(=O)=O)s1,Potency,[6],inactive
same,Potency,[7],inactive
same,Potency,[4],inactive
same,outcome,[8],inactive
same,Potency,[5],inactive
same,Potency,Papain (Carica papaya),inactive
same,Potency,[9],inactive
same,Potency,[10],inactive
CN(C)CC/C=C1\c2ccccc2COc2ccccc21,Potency,[1],inactive
same,Potency,[4],1.95 µM (active)
same,Potency,[5],inactive
same,Potency,Papain (Carica papaya),inactive
OC(CCN1CCCCC1)(c1ccccc1)C1CCCCC1 (configuration not stated),Potency,[1],inactive
same,Potency,[2],35.5 µM (active)
same,max response,[3],13.7% (inactive)
same,Potency,[4],1.74 µM (active)
same,Potency,[5],inactive
same,Potency,Papain (Carica papaya),inactive
CCCC(C(=O)OCCN(CC)CC)(c1ccccc1)c1ccccc1,Potency,[1],17.8 µM (active)
same,Potency,[4],0.0347 µM (active)
same,Potency,[5],6.17 µM (active)
same,Potency,Papain (Carica papaya),inactive
same,Potency,[9],13.3 µM (active)
same,Potency,[10],11.9 µM (active)
CN1CCN(C2=Nc3ccccc3Oc3ccc(Cl)cc32)CC1,Potency,[1],inactive
same,max response,[3],14.4% (inactive)
same,Potency,[4],3.89 µM (active)
same,Potency,[5],inactive
same,Potency,Papain (Carica papaya),inactive
COC(=O)[C@H]1[C@H]2C[C@@H]3c4[nH]c5cc(OC)ccc5c4CCN3C[C@H]2C[C@@H](OC(=O)c2cc(OC)c(OC)c(OC)c2)[C@@H]1OC,Potency,[2],15.8 µM (active)
same,Potency,[4],15.5 µM (active)
same,Potency,[9],inactive
same,Potency,[10],inactive
C(=C\c1ccccc1)/CN1CCN(C(c2ccccc2)c2ccccc2)CC1,Potency,[1],inactive
same,Potency,Papain (Carica papaya),inactive
same,Potency,[9],inactive
same,Potency,[10],inactive
COc1ccc2c(c1OC)C(=O)O[C@@H]2[C@H]1c2c(cc3c(c2OC)OCO3)CCN1C,Potency,[6],inactive
same,Potency,[7],inactive
same,Potency,[4],4.9 µM (active)
same,Potency,[5],0.11 µM (active)
same,Potency,Papain (Carica papaya),inactive
CCC(=O)c1ccc2c(c1)N(CCCN(C)C)c1ccccc1S2,Potency,[1],inactive
same,Potency,[2],inactive
same,Potency,[4],0.49 µM (active)
same,Potency,[5],inactive
same,Potency,Papain (Carica papaya),inactive
same,activity,[11],6.41%
same,"activity change, negative = inhibition",[12],4.3%
same,activity,[13],-51.8%
COc1cc(C(=O)OCCCN2CCCN(CCCOC(=O)c3cc(OC)c(OC)c(OC)c3)CC2)cc(OC)c1OC,Potency,[1],inactive
same,max response,[3],-32.9% (inactive)
same,Potency,Papain (Carica papaya),inactive
same,Potency,[10],23.7 µM (active)
same,activity,[11],-6.42%
same,"activity change, negative = inhibition",[12],9.88%
same,activity,[13],-4.53%
CNC1(C)C2CCC(C2)C1(C)C (configuration not stated),Potency,[6],inactive
same,Potency,[7],inactive
same,Potency,[4],inactive
same,Potency,[5],inactive
same,Potency,Papain (Carica papaya),inactive
same,Potency,[9],inactive
same,Potency,[10],inactive
NC(=Nc1ccccc1)Nc1ccccc1,Potency,[1],inactive
same,Potency,[2],3.55 µM (active) and 5.62 µM (active) and 355 nM (active)
same,max response,[3],21.8% (inactive)
same,Potency,[6],3.16 µM (active)
same,Potency,[7],inactive
same,Potency,[4],461 nM (active) and 1.55 µM (active)
same,Potency,[5],inactive
same,Potency,[10],inactive
C[N+](C)(C)CCOC(N)=O,Potency,[6],inactive
same,Potency,[7],inactive
same,Potency,[4],inactive
same,Potency,[5],inactive
same,Potency,Papain (Carica papaya),inactive
CC(C)(C)NCC(O)c1cc(O)cc(O)c1 (configuration not stated),Potency,[6],inactive
same,Potency,[7],inactive
same,Potency,[4],inactive
O=C(CCCN1CCC(O)(c2cccc(C(F)(F)F)c2)CC1)c1ccc(F)cc1,max response,[3],-8.14% (inactive)
same,Potency,[7],inactive
same,Potency,Papain (Carica papaya),inactive
CC(C(=O)O)c1ccc(CC2CCCC2=O)cc1 (configuration not stated),Potency,[6],inactive
same,Potency,[7],inactive
same,Potency,[4],inactive
same,outcome,[8],inactive
same,Potency,[5],inactive
same,Potency,Papain (Carica papaya),inactive
same,Potency,[9],inactive
same,Potency,[10],inactive
C[C@]12CCC(=O)C=C1CC[C@@H]1[C@@H]2CC[C@@]2(C)[C@H]1CC[C@]2(O)C(=O)CO,Potency,[6],inactive
same,Potency,[7],inactive
same,Potency,[4],inactive
CN(C)CCCN1c2ccccc2Sc2ccccc21,max response,[3],-13.5% (inactive)
same,Potency,Papain (Carica papaya),inactive
N[C@@H](COP(=O)(O)O)C(=O)O,Potency,[6],inactive
same,Potency,[7],inactive
same,Potency,[4],inactive
same,outcome,[8],inactive
same,Potency,Papain (Carica papaya),inactive
same,Potency,[9],inactive
same,Potency,[10],inactive
CN(C)[C@@H]1C(=O)C(C(N)=O)=C(O)[C@@]2(O)C(=O)C3=C(O)c4c(O)ccc(Cl)c4[C@@H](O)[C@H]3C[C@@H]12,Potency,[6],inactive
same,Potency,[7],inactive
same,Potency,[4],inactive
same,outcome,[8],inactive
same,activity,[11],-43.5%
same,"activity change, negative = inhibition",[12],8.05%
same,activity,[13],-3.56%
Cc1nc2sccn2c(=O)c1CCN1CCC(=C(c2ccc(F)cc2)c2ccc(F)cc2)CC1,Potency,[1],inactive
same,max response,[3],-2.38% (inactive)
same,Potency,[4],3.09 µM (active)
same,Potency,Papain (Carica papaya),inactive
same,outcome,[14],inactive
same,Potency,[15],inactive
same,Potency,[16],inactive
same,Potency,[17],44.1 µM (active)
CN1C[C@H](C(=O)N[C@]2(C)O[C@@]3(O)[C@@H]4CCCN4C(=O)[C@H](Cc4ccccc4)N3C2=O)C[C@@H]2c3cccc4[nH]cc(c34)C[C@H]21,Potency,[1],inactive
same,Potency,[2],25.1 µM (active)
same,Potency,Papain (Carica papaya),inactive
CN(C)C/C=C(/c1ccc(Br)cc1)c1cccnc1,Potency,[1],inactive
same,max response,[3],4.56% (inactive)
same,Potency,Papain (Carica papaya),inactive
same,Potency,[9],inactive
same,Potency,[10],inactive
CCN(CC)CCCN(c1ccccc1)C1Cc2ccccc2C1,Potency,[1],inactive
same,Potency,[2],39.8 µM (active)
same,Potency,[4],0.0389 µM (active)
same,Potency,[5],inactive
same,Potency,Papain (Carica papaya),inactive
CC1=C(C)C(=O)C(CCCCC#CCCCC#CCO)=C(C)C1=O,Potency,[1],inactive
same,Potency,[7],inactive
same,Potency,[4],4.9 µM (active)
same,Potency,[5],3.09 µM (active)
same,Potency,Papain (Carica papaya),inactive
same,Potency,[9],18.8 µM (active)
same,Potency,[10],10.6 µM (active)
same,activity,[11],4.09%
same,"activity change, negative = inhibition",[12],4.63%
same,activity,[13],-9.42%
CN(C)CC[C@@H](c1ccc(Br)cc1)c1ccccn1,Potency,[1],inactive
same,Potency,[6],inactive
same,Potency,[7],inactive
same,Potency,[4],4.9 µM (active)
same,Potency,Papain (Carica papaya),inactive
same,Potency,[9],inactive
same,activity,[11],-5.16%
same,"activity change, negative = inhibition",[12],1.79%
same,activity,[13],-23.7%
COC(=O)[C@@H](N)Cc1ccc(O)c(O)c1,Potency,[2],35.5 µM (active)
same,max response,[3],-5.59% (inactive)
same,Potency,[7],inactive
same,Potency,[4],inactive
same,Potency,[5],inactive
same,Potency,Papain (Carica papaya),inactive
same,activity,[11],134%
same,"activity change, negative = inhibition",[12],1.23%
same,activity,[13],4.06%
CCCCNc1ccc(C(=O)OCCN(C)C)cc1,Potency,[1],inactive
same,max response,[3],13.7% (inactive) and 3.85% (inactive) and 11.6% (inactive)
same,Potency,[6],inactive
same,Potency,[7],inactive
same,Potency,Papain (Carica papaya),inactive
same,Potency,[9],inactive
same,Potency,[10],inactive
